From PubChem BioAssay (EPA / NIEHS) come the findings set out here.

Records with an inconclusive call do not appear. Some compounds were tested as several samples or in several runs, with calls that do not always agree. Activity calls are given as the source filed them. Rule for the calls: active = hit-call score of the fitted dose curve at least 0.9, where 1 is the maximum; inconclusive = response in the unintended direction; inactive = score below 0.9.

The assay can be described thus: CCTE_Shafer_MEA_dev_AB: CCTE's Alamar Blue Assay for Cytotoxicity in the Neural Network Formation Assay, Shafer Lab (AID 2284083).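 Note: twelve days of exposure from plating with re-dosing on DIV 5 and 9.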 Here is the method: CCTE_Shafer_MEA_dev assay is conducted using Axion Biosystems 48 well microelectrode array (MEA) plates and Maestro recording system. Each well of the MEA plate contains a grid of 16 microelectrodes embedded in the culture surface. Electrically active cells, such as neurons, can be cultured over the electrodes, and electrical activity in these cells can be recorded extracellularly. The spontaneous firing of neurons is captured from each electrode on a microsecond timescale providing both temporally and spatially precise data. […] The CCTE_Shafer_MEA_dev assay uses primary cultures of rat cortical neurons. Recordings are made on days post-plating 5, 7, 9 and 12. As these cultures mature over time, neural networks develop functional activity and form cohesive networks in which electrical activity can be highly coordinated. CCTE_Shafer_MEA_dev_AB is 1 of 19 assay components of the CCTE_Shafer_MEA_dev assay. It measures the resazurin reduction using fluorescence.Data from the assay component CCTE_Shafer_MEA_dev_AB was analyzed into 1 assay endpoint. This assay endpoint, CCTE_Shafer_MEA_dev_AB, was analyzed in the positive analysis fitting direction relative to DMSO as the negative control and baseline of activity. Using a type of viability reporter, loss-of-signal activity can be used to understand cell viability.
On the day prior to culture, each well was coated thoroughly with 150 uL of 0.05% polyethyleneimine (PEI, Sigma Cat P3143) in 50 mM HEPES (Sigma Cat H7523) at a pH of 8. The plate was incubated at 37C for one hour. PEI was rinsed out with 500 uL of sterile water three times. Plates were stored at 4C until the day of culture. This culture was plated at a seeding density of 1.5 x 10^5 cells/well on a 48-well MEA plate, prepared as described above. Cells were administered via a 25 uL media/laminin ([…]; Sigma Cat L2020-1MG) drop directly onto the microelectrode array, as adding the cells with the laminin results in better attachment than pre-coating with laminin. After 2 hours, an additional 475 uL of cortical media was added and the cells returned to the incubator. Exposure starts at day 0 of plating and is continued over twelve days of network development until the experiment is terminated. Cells are fed with fresh medium on DIV 5 and 9, following the recordings on those days. The entire volume of media in the well is exchanged and any vehicle or compound treatment is renewed. Complete details are found in OP-NHEERL/ISTD/SBB/TJS/2015-03-r0 (available on request, email shafer.tim@epa.gov). Measurement of the electrical activity is non-invasive, and recordings can be made from the same plate over multiple different days of the culture. In cortical neurons, this allows for the measurement of extracellular action potentials over the period during which networks form in the MEA plate.
(In general: The colour change of resazurin is a common sign of viable cells or microbes.)
One may read the AC50 as the concentration at which the activity in the assay is half-maximal. For `CC(C)(C)c1ccccc1OP(=O)(Oc1ccccc1)Oc1ccccc1`, the outcome was inactive and the half-maximal activity concentration (AC50) is 15 µM (active).
Regarding `ClC1=C(Cl)C2(Cl)C3C(Cl)C(Cl)CC3C1(Cl)C2(Cl)Cl` (centres undefined), the AC50 was 7.42 µM (active).
With `CCOP(=S)(OCC)SCSCC`, the result was inactive and the AC50 was 68.9 µM (active).
Consider `O=S(=O)(c1ccc(O)cc1)c1ccc(O)cc1`, for which the call was inactive.
Still for that read-out and setting: to `CCCCC(CC)COP(=O)(Oc1ccccc1)Oc1ccccc1` (centres undefined) belongs “inactive”.
`C=CC(=O)OCC(F)(F)C(F)F`: the AC50 was 20.7 µM (active).
As to `O=C(O)C(F)(OC(F)(F)C(F)(F)C(F)(F)F)C(F)(F)F` (centres undefined), the compound was called inactive.
In the case of `CO/N=C(/C(=O)OC)c1ccccc1COc1ccccc1C`, the AC50 is 1.15 µM (active).
In the case of `OCC(F)(F)OC(F)(F)C(F)(F)OC(F)(F)C(F)(F)OC(F)(F)CO`, the compound was called inactive.
Still for that read-out and setting: as for `O=P(Oc1ccccc1)(Oc1ccccc1)Oc1ccccc1`, the entry is “inactive”.
With `CC(O)C(F)(F)C(F)(F)F` (centres undefined), the compound was classed as inactive.
In the case of `CCCCC(CC)COC(=O)c1c(Br)c(Br)c(Br)c(Br)c1C(=O)OCC(CC)CCCC` (centres undefined), the concentration at half-maximal activity (AC50) was 0.0248 µM (active).
With `c1cc2c3c(cccc3c1)CC2`, the outcome was inactive.
Take `CCOc1ccc(C(C)(C)COCc2cccc(Oc3ccccc3)c2)cc1`: the AC50 is 1.98 µM (active).
Take `CCC1(c2ccccc2)C(=O)N=C(O)NC1=O` (centres undefined): the compound was classed as inactive.
`O=C(O)C(F)(F)C(F)(F)C(=O)O`: the result was inactive.
The same measure, in the same setting: as for `OCC(F)(F)OC(F)(F)C(F)(F)OC(F)(F)C(F)(F)OC(F)(F)F`, the entry is “inactive”.
